# Source: PubChem BioAssay (NCATS)
# Records with an inconclusive call do not appear. A call without a number means that no potency is given here. Active and inactive are the calls of the source. Calls follow the shape of the dose curve; as a rule, active = well fitted inhibition curve with a large enough effect; inconclusive = small, poorly fitted or top-dose-only effect; inactive = flat fitted curve, though single readings scatter.
# Tested on: Zika virus NS2B-NS3 protease
# Assay: Primary screen GU AMC qHTS for Zika virus inhibitors (AID 1347154); also: nearly all actives have a fitted effect of over 70% in size
# Conditions: Zika NS2B-NS3 unlinked protease, AMC fluorogenic substrate; series mostly up to 54.1 µM
# In short: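 Unlinked Zika NS2B hydrophilic domain–NS3 protease complex at 25 nM in 10 mM Tris-HCl pH 8.0, 0.01% Tween 20, with an AMC peptide substrate. Fluorescence change (340/450 nm) over 15 min at room temperature, normalized to controls, fitted to 4-parameter Hill.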
Compound,Potency,"activity change, negative = inhibition"
CN1Cc2cc(C(=O)N3CCC(C4CCNCC4)CC3)ccc2N[C@@H](CC(=O)O)C1=O,inactive,–
O=C(O)C(=O)Nc1cccc(-c2nn[nH]n2)c1,inactive,–
NCC[C@H](O)C(=O)N[C@@H]1C[C@H](N)[C@@H](O[C@H]2O[C@H](CN)[C@@H](O)[C@H](O)[C@@H]2O)[C@H](O)[C@@H]1O[C@H]1O[C@H](CO)[C@@H](O)[C@H](N)[C@@H]1O,–,-0.909% [at 0.59 µM] (inactive)
CC(C)(C)c1nnc(NS(=O)(=O)c2ccccc2)s1,inactive,–
CC(=O)N(c1onc(C)c1C)S(=O)(=O)c1ccc(N)cc1,inactive,–
CN1[C@@H]2CC[C@H]1CC(NC(=O)n1c(=O)[nH]c3ccccc31)C2 (stereo partly specified),inactive,–
O=C(O)c1[nH]n(-c2ccc(S(=O)(=O)O)cc2)c(=O)c1N=Nc1ccc(S(=O)(=O)O)cc1,inactive,–
COc1ccc(/C(C)=C/C(=O)O)c(OC)c1,inactive,–
COc1cc2c(cc1OC)C(=O)CC2,inactive,–
O=C(O)c1ccccc1S,inactive,–
O=C(CCCl)NCCc1ccccc1,inactive,–
O=C1CC2(CCCC2)CC(=O)N1CCNCC1COc2ccccc2O1 (stereo unspecified),inactive,–
CCCCCCCCCCCC[N+](C)(C)Cc1ccccc1,inactive,–
CC(C)C(=O)Nc1cccc(C2CN3CCSC3=N2)c1 (stereo unspecified),inactive,–
O=C(O)[C@@H](O)[C@H](O)[C@H](O)[C@@H](O)C(=O)O,inactive,–
Cc1ccc(C(C)OC(=O)C2(C)CCC(C(=O)O)C2(C)C)cc1 (stereo unspecified),inactive,–
